PubChem BioAssay AID2330 (Broad Institute, 2010)
Out of some 37,000 compounds screened, about 2,800 (7.6%) were called active. Roughly 1% stayed inconclusive and do not appear here. No stated cut-off is given here; in the data, active means inhibition above about 80%; inconclusive means no clear call, values can overlap the other calls; inactive means below that. Only a selection was taken, and actives are over-represented in it overall.

Test: NOMO-1 AML cell viability reduction, primary screen, STK33 inhibitor project, CellTiter-Glo luminescence (AID 2330)
Conditions: NOMO-1 AML viability, 72 h, hits give high values, concentration not given here

Row | SMILES | inhibition
1 | c1ccc2c(c1)[I+]c1ccccc1-2 | 141% (active)
2 | C[C@H]1O[C@@H](O[C@H]2CC[C@]3(CO)C4CC[C@]5(C)[C@@H](C6=CC(=O)OC6)CC[C@]5(O)[C@@H]4CC[C@H]3C2)[C@H](O)[C@H](O)[C@@H]1O[C@@H]1O[C@H](CO)[C@@H](O)[C@H](O)[C@H]1O (stereo not given in full) | 119% (active)
3 | CCCCCCCCCCCCCC(=O)O[C@@H]1[C@@H](C)[C@@]2(O)[C@@H](C=C(CO)C[C@]3(O)C(=O)C(C)=C[C@@H]23)[C@@H]2C(C)(C)[C@]12OC(C)=O | 98.2% (active)
4 | CCCN(C/C=C/I)C1CCc2ccc(O)cc2C1 (stereo not given) | 31.2% (inactive)
5 | Cc1ncsc1CCCl | 11.2% (inactive)
6 | CC(C)c1ccc2c(c1O)CC[C@H]1C3=C(CC[C@]21C)C(=O)OC3 | 24.4% (inactive)
7 | COc1ccccc1N1C(=O)NC(=O)C(CCc2ccncc2)(Cc2cccc3ccccc23)C1=O (stereo not given) | 32.3% (inactive)
8 | CC(C)Nc1nc(Cl)nc(NC(C)C)n1 | 8.29% (inactive)
9 | C[C@H]1CCC/C=C/C2C[C@H](O)C[C@H]2[C@H](O)/C=C\C(=O)O1 (stereo not given in full) | 122% (active)
10 | C=CC(C)(C)c1cc2cc3c(cc2oc1=O)O[C@H](C(C)(C)O)C3 | 45.2% (inactive)
11 | COC1=CC23CCN(C)[C@H](Cc4cc(OC)c(OC)cc42)C3=CC1=O | 24.6% (inactive)
12 | COc1ccc2[nH]cc(CCNCc3ccc(Br)cc3)c2c1 | 48.6% (inactive)
13 | COC1=C[C@@H]2[C@@H]3Cc4ccc(OC)c(O)c4[C@]2(CCN3C)CC1=O | -7.75% (inactive)
14 | CCCCC/C=C\C/C=C\C/C=C\C/C=C\CCCCCC(=O)NCCO | 10.8% (inactive)
15 | O=C(c1ccccc1)C12CN3CN(CN(C3)C1)C2 | -14.9% (inactive)
16 | O=C(Nc1ccc2c(C(F)(F)F)cc(=O)oc2c1)c1nc2ncccn2n1 | 7.98% (inactive)
17 | COc1c(C(C)C)cc2c(c1O)[C@@]1(C(=O)O)CCCC(C)(C)C1CC2 (stereo not given in full) | 16% (inactive)
18 | Cc1cc(OCc2cc(C(=O)O)oc2C)c2c3c(c(=O)oc2c1)CCCC3 | 0.325% (inactive)
19 | COc1ccc(CNCc2nc3ccccc3c(=O)n2-c2ccc(F)cc2)cc1 | 23.8% (inactive)
20 | CCCCn1c(C)c(C(C)=O)c2c(OCC(=O)O)c(Cl)c(Cl)c(Cl)c21 | -7.33% (inactive)
